These results are taken from PubChem BioAssay (EPA / NIEHS).

Common to all, as to conditions: mRNA level, 48 h; actives raise or lower the signal
Read-out in experiment [1]: Tumor necrosis factor receptor superfamily member 6 (Homo sapiens) (UniProt P25445)
Put plainly: LTEA_HepaRG_FAS: Life Technologies and Expression Analysis (LTEA) Assay for Fas cell surface death receptor (FAS) using HepaRG (AID 2283447). The essentials: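 Differentiated HepaRG cells in serum-free induction medium were exposed 48 h to 8 half-log concentrations up to 100 uM in 0.5% DMSO, in duplicate. FAS mRNA was measured by qRT-PCR normalised to ACTB, GAPDH and POLR2A; bidirectional fit versus DMSO.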

Read-out in experiment [2]: Fatty acid synthase (Homo sapiens) (UniProt P49327)
The experiment in a line: LTEA_HepaRG_FASN: Life Technologies and Expression Analysis (LTEA) Assay for Fatty Acid Synthase (FASN) using HepaRG (AID 2283448). Summed up: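 Differentiated human HepaRG cells were exposed for 48 h in serum-free induction medium to eight half-log concentrations up to 100 uM in 0.5% DMSO, in duplicate. FASN mRNA was quantified by TaqMan qRT-PCR, normalized to ACTB/GAPDH/POLR2A, and fitted bidirectionally against DMSO.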

Read-out in experiment [3]: Cyclin D2 (CCND2), CCND2 (gene 894)
The experiment in a line: LTEA_HepaRG_CCND2: Life Technologies and Expression Analysis (LTEA) Assay for Cyclin D2 (CCND2) using HepaRG (AID 2283449).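 Further: CCND2 transcript measured by TaqMan qRT-PCR and normalised to three housekeeping genes.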 The essentials:
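Chemicals in 0.5% DMSO, eight half-log concentrations from 100 uM top, were applied in duplicate for 48 h to human HepaRG cells in serum-free induction medium. CCND2 mRNA by TaqMan qRT-PCR, normalised to ACTB/GAPDH/POLR2A; bidirectional fit versus DMSO.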

Read-out in experiment [4]: Cyclin Dependent Kinase Inhibitor 1A (CDKN1A), CDKN1A (gene 1026)
The experiment in a line: LTEA_HepaRG_CDKN1A: Life Technologies and Expression Analysis (LTEA) Assay for Cyclin Dependent Kinase Inhibitor 1A (CDKN1A) using HepaRG (AID 2283450). Summed up:
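HepaRG, 48 h dosing, 8-pt half-log series from 100 uM top, 0.5% DMSO vehicle, duplicates. Readout: TaqMan qRT-PCR of CDKN1A transcript, housekeeping-normalized (ACTB, GAPDH, POLR2A). Up/down curve fit relative to DMSO.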

Read-out in experiment [5]: Cyclin D1 (CCND1), CCND1 (gene 595)
Put plainly: LTEA_HepaRG_CCND1: Life Technologies and Expression Analysis (LTEA) Assay for Cyclin D1 (CCND1) using HepaRG (AID 2283451).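 On AC50: TaqMan qRT-PCR transcript level normalised to ACTB GAPDH and POLR2A housekeeping genes.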 Summed up: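 qRT-PCR (Fluidigm 96.96 array) read-out of transcript level, housekeeping-normalized (ACTB/GAPDH/POLR2A). HepaRG cells, 48 h chemical exposure, 8-point half-log series from 100 uM, 0.5% DMSO vehicle; gain or loss relative to DMSO baseline.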

Read-out in experiment [6]: catalase (CAT), CAT (gene 847)
The experiment in a line: LTEA_HepaRG_CAT: Life Technologies and Expression Analysis (LTEA) Assay for catalase (CAT) using HepaRG (AID 2283452). The essentials: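 HepaRG cells in serum-free induction medium, 0.5% DMSO vehicle, exposed 48 h in duplicate over 8 half-log concentrations from 100 uM. CAT mRNA measured by qRT-PCR, normalized to ACTB, GAPDH, POLR2A; bidirectional fit versus DMSO.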

Read-out in experiment [7]: flavin-containing dimethylaniline monooxygenases 3 (FMO3), FMO3 (gene 2328)
The experiment in a line: LTEA_HepaRG_FMO3: Life Technologies and Expression Analysis (LTEA) Assay for flavin-containing dimethylaniline monooxygenases 3 (FMO3) using HepaRG (AID 2283453).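 On AC50: FMO3 transcript by TaqMan qRT-PCR normalized to ACTB GAPDH and POLR2A.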 Summed up:
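HepaRG, 48 h exposure, 8-pt half-log series from 100 uM, 0.5% DMSO vehicle, duplicates; FMO3 transcript by Fluidigm TaqMan qRT-PCR, housekeeping-normalized; gain/loss fit vs DMSO.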

Read-out in experiment [8]: Cytochrome P450 (CYP1A1), CYP1A1 (gene 1543)
The experiment in a line: LTEA_HepaRG_CYP1A1: Life Technologies and Expression Analysis (LTEA) Assay for Cytochrome P450 (CYP1A1) using HepaRG (AID 2283454). Summed up:
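qRT-PCR read-out: CYP1A1 transcript normalized to three housekeeping genes, fitted bidirectionally against 0.5% DMSO vehicle baseline. Human HepaRG cells, 48 h chemical exposure, 8-point half-log series topping at 100 uM.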

Read-out in experiment [9]: CFLAR gene, CFLAR (gene 8837)
The experiment in a line: LTEA_HepaRG_CFLAR: Life Technologies and Expression Analysis (LTEA) Assay for CFLAR gene using HepaRG (AID 2283455). Summed up:
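Differentiated HepaRG cells in serum-free induction medium were exposed 48 h in duplicate to eight half-log concentrations up to 100 uM in 0.5% DMSO; mRNA measured by TaqMan qRT-PCR, normalized to ACTB, GAPDH, POLR2A; bidirectional fitting versus DMSO.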

Read-out in experiment [10]: Forkhead box O1 (FOXO1), FOXO1 (gene 2308)
The experiment in a line: LTEA_HepaRG_FOXO1: Life Technologies and Expression Analysis (LTEA) Assay for Forkhead box O1 (FOXO1) using HepaRG (AID 2283456). The essentials: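 Differentiated HepaRG cells, in serum-free induction medium with 0.5% DMSO, exposed 48 h in duplicate to 8-point half-log series from 100 uM. FOXO1 mRNA measured by TaqMan qRT-PCR, normalized to ACTB, GAPDH, POLR2A; bidirectional fit versus DMSO.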

The source made the active and inactive calls. How the source made its calls: active means hit-call score of the fitted dose curve at least 0.9, where 1 is the maximum; inactive means score below 0.9.

Fatty acid synthase (Homo sapiens), sequence (P49327 whole entry, looked up): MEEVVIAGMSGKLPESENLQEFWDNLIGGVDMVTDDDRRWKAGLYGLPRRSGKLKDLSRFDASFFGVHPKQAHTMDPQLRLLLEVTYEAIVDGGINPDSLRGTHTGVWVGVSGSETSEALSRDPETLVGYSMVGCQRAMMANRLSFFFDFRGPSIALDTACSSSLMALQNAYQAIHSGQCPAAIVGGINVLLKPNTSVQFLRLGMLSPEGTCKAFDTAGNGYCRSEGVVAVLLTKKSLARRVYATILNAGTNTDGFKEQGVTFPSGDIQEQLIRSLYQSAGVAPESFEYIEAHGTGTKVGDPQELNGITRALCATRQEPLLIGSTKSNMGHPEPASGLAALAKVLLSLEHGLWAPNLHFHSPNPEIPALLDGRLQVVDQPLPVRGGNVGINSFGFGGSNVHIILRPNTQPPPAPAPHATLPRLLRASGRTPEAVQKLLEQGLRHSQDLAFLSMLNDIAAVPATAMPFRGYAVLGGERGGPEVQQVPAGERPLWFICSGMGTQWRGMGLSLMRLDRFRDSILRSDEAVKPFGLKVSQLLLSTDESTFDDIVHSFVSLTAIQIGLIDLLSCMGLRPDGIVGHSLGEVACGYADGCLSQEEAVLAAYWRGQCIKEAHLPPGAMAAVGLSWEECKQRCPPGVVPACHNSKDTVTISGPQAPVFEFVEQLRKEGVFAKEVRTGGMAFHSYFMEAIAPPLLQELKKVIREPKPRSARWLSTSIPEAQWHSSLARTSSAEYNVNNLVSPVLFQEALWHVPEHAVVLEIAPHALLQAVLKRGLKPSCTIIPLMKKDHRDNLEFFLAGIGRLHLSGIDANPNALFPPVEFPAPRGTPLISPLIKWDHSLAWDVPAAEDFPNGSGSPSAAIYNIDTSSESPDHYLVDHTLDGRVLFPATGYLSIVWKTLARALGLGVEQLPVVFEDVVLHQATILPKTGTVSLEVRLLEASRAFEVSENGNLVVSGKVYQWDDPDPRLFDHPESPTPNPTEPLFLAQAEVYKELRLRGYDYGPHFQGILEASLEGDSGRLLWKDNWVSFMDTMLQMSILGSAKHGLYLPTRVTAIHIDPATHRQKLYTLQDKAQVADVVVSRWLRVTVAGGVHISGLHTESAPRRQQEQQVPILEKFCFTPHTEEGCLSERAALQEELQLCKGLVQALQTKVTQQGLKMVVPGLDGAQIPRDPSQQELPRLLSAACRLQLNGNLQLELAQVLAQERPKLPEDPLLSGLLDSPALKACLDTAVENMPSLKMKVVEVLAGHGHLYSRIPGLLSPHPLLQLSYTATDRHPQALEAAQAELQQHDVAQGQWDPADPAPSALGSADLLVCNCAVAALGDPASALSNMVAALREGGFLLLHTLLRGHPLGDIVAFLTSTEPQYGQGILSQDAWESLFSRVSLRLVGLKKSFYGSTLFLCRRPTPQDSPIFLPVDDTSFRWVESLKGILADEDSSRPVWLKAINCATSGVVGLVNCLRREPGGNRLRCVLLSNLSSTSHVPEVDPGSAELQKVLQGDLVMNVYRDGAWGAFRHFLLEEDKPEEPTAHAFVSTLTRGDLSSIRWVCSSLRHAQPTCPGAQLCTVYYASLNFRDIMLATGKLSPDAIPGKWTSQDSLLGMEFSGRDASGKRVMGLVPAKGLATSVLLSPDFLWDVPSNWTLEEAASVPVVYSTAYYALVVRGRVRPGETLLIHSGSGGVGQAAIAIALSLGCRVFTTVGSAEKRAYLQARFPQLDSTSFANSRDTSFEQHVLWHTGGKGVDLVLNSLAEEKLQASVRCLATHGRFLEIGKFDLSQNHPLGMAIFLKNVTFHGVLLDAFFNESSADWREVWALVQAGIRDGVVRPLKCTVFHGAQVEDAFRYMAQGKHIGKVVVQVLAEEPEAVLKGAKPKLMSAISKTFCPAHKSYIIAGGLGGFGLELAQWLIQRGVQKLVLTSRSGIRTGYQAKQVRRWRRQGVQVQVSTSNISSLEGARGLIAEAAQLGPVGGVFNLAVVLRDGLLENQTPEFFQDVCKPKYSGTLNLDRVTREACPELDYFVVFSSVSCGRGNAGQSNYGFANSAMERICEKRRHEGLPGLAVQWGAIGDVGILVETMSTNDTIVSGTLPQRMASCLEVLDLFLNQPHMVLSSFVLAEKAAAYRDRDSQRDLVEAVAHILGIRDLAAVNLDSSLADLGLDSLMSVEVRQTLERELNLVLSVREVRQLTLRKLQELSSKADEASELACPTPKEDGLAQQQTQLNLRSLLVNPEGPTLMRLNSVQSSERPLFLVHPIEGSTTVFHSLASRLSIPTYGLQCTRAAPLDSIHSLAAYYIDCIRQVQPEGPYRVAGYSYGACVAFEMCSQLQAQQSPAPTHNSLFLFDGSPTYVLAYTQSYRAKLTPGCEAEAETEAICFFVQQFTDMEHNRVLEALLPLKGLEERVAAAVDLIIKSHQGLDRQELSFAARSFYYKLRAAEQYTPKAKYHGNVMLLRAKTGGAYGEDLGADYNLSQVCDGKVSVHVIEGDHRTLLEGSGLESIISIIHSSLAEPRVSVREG

As for `CCCCCOC(C)=O`, the compound was called inactive in [1], in experiment [2], in experiment [3], in experiment [4], in [5] and in experiment [6]. Besides, the call in experiment [7], in [8], in experiment [9] and in [10] was inactive.

`O=S(=O)(O)c1ccc(N=Nc2c(O)ccc3cc(S(=O)(=O)O)ccc23)cc1`: the compound was called inactive in experiment [1], in experiment [2], in experiment [3], in [4], in experiment [5] and in [6]. Besides, the compound was classed as inactive in experiment [7], in experiment [9] and in [10]. Besides, the concentration at half-maximal activity (AC50) in experiment [8] was 50 µM (active).

Take `COc1cc(C(C)C)c2c(c1)S(=O)(=O)N(COc1cc(=O)n3cccc(OCCN4CCCCC4)c3n1)C2=O`: the outcome in experiment [1], in [4], in [8] and in [10] was inactive. Besides, the concentration at half-maximal activity (AC50) in [2] is 20.7 µM (active); in [5] it was 19.4 µM (active); in experiment [6], 19.4 µM (active); in experiment [7], 23 µM (active); in [9], 19.5 µM (active).

As for `NNC(=O)c1ccncc1`, the result in [1], in experiment [2], in [3], in experiment [4], in [5] and in experiment [6] was inactive. The compound was classed as inactive in experiment [7], in [9] and in experiment [10]. Moreover, in [8], the AC50 was 22 µM (active).

In the case of `O=C1CN(N=Cc2ccc([N+](=O)[O-])o2)C(=O)N1`, the compound was called inactive in experiment [1], in experiment [2], in experiment [3], in [5], in experiment [6] and in experiment [8]. For the same compound, the outcome in experiment [9] and in experiment [10] was inactive. Moreover, the half-maximal activity concentration (AC50) is 81.5 µM (active) in experiment [4] and 73 µM (active) in experiment [7].

For `NC(=O)N1c2ccccc2C=Cc2ccccc21`, the compound was classed as inactive in experiment [1], in experiment [2], in experiment [4], in [5], in experiment [6] and in experiment [7]. The result in experiment [8], in [9] and in experiment [10] was inactive.

On to `Cc1ccc(S(=O)(=O)NC(=O)NN2CCCCCC2)cc1`, for which the compound was called inactive in [1], in [2], in [3], in experiment [4], in [5] and in experiment [6]. In addition, the outcome in experiment [7], in experiment [9] and in experiment [10] was inactive.

As for `OC[C@H]1O[C@@H]2O[C@H]3[C@H](O)[C@@H](O)[C@@H](O[C@H]4[C@H](O)[C@@H](O)[C@@H](O[C@H]5[C@H](O)[C@@H](O)[C@@H](O[C@H]6[C@H](O)[C@@H](O)[C@@H](O[C@H]7[C@H](O)[C@@H](O)[C@@H](O[C@H]1[C@H](O)[C@H]2O)O[C@@H]7CO)O[C@@H]6CO)O[C@@H]5CO)O[C@@H]4CO)O[C@@H]3CO`, the compound was called inactive in experiment [1], in [2], in experiment [3], in experiment [4], in [5] and in experiment [6]. Moreover, the call in [7], in [9] and in [10] was inactive. In experiment [8], the concentration at half-maximal activity (AC50) is 26.2 µM (active).

With `O=C(O)c1cccc(C(=O)O)c1`, the result in experiment [1], in experiment [2], in experiment [3], in experiment [4], in experiment [5] and in experiment [6] was inactive. The result in experiment [7], in experiment [9] and in experiment [10] was inactive. The AC50 in experiment [8] was 50 µM (active).

For the compound `O=C(O)[C@H](O)[C@@H](O)C(=O)O`, the outcome in experiment [1], in experiment [2], in [3], in experiment [4], in experiment [5] and in experiment [6] was inactive. Further, the outcome in [7], in experiment [9] and in experiment [10] was inactive.

In the case of `C=CN1CCCC1=O`, the result in experiment [1], in experiment [2], in [3], in [4], in [5] and in experiment [6] was inactive. Besides, the outcome in experiment [7], in experiment [9] and in [10] was inactive. The concentration at half-maximal activity (AC50) in [8] was 50 µM (active).

Usually AC50 stands for the concentration giving half of the maximal activity seen.
